Bioassay records (PubChem)
Sampled rows, rich in hits. Any-hit rate of the full collection: about 4.9%.
HSF1 inhib = HSF1 inhibitors in luciferase reporter cells, primary screen, cell-based, NIH3T3, luminescence; NIH3T3-HGL HSE-luciferase, MG132-induced, luminescence 8 h; active compounds read low; activity change, negative = inhibition, % at 7.5 µM (by protocol); hit rate 0.77% among 300,000; AID 2098, 2009;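 active = more than half of replicate wells show activity change below -50%, luminescence cut by over half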;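 note: luciferase reports HSF-1 transcriptional activity via heat shock element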
dFosB act = activators of delta FosB homodimer, primary screen, biochemical, fluorescence polarization, TAMRA-CDK5 oligo, single point | Protein FosB (Mus musculus), P13346 | purified delta FosB; percent of positive-control signal above neutral wells | activation, % at 25 µM | hit rate 0.99% among 340,000;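 active = mean activation above about 17%, with every replicate also reaching it, limit read from the data, passing the limit was not always enough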
Target sequence (P13346 whole entry, looked up): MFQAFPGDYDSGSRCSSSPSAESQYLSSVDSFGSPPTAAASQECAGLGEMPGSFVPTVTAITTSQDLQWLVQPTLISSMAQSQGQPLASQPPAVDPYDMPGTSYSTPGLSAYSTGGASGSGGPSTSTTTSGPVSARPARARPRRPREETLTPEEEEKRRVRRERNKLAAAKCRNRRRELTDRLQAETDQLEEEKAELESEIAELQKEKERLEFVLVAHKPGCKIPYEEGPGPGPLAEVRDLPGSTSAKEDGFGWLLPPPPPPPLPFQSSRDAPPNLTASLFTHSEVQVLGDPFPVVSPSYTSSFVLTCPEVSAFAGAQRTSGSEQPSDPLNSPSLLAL
HSF1 activator = HSF-1 activators, primary screen, NIH3T3-HGL cells, MG132 stress, luminescence, single point | NIH3T3-HGL HSF-1 luciferase reporter, 8 h; 100% = twice DMSO control signal | activation, % at 9 µM | hit rate 1.7% among 300,000;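 active = mean replicate activation of at least 50% with a set share of replicates each reaching 50%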
HSP90 refold inh = HSP90 inhibitors, primary screen, cell lysate, luminescence | hit rate 0.91% among 290,000 | Heat shock protein HSP 90 (rabbit reticulocyte lysate; luciferase refolding) | Rabbit reticulocyte lysate, luciferase refolding luminescence, 3 h | inhibition, % at 5.6 µM;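 active = inhibition above the screen-wide mean plus 3 SD, computed separately per campaign, cut at about 16% in these data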;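 note: inhibitors lower the luminescence because luciferase stays unfolded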
Platelet DG rel = inhibitors of platelet dense granule secretion, primary screen, cell-based, MLPCN, human platelets | human platelet-rich plasma, SFLLRN dense granule ATP release, luminescence | inhibition, %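 (compounds screened at 7.5 µM in platelet-rich plasma)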 | hit rate 0.22% among 300,000;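 active = mean replicate score, as percent of positive control, at or above 50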
MPTP block = mitochondrial permeability transition pore inhibitors, primary screen, biochemical, isolated mouse mitochondria, absorbance; inhibition, % at 10 µM; Ca2+ swelling absorbance, 30 min; hit rate 1.4% among 360,000;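 active = inhibition of 50% or more, scaled per plate between neutral and stimulator controls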
A number is an active result; n = inactive; x = not tested or not shown.

SMILES | HSF1 inhib | dFosB act | HSF1 activator | HSP90 refold inh | Platelet DG rel | MPTP block
COc1cccc(-c2nc(CS(=O)(=O)CC(=O)Nc3c(C)cccc3C)c(C)o2)c1 | n | n | n | 72 | n | n
CCn1c(SCC(=O)c2ccc(C)cc2)nnc1-c1ccoc1C | n | n | n | n | n | n
COc1ccc(/C=C2\CCc3ccccc3C2=O)cc1OC | n | n | 68 | n | n | n
CC(C)(C)c1nc(SCC(=O)Nc2ccc(N3CCOCC3)cc2)c2ccccc2n1 | n | n | 58 | n | n | n
Cc1ccc(OC(=O)c2ccc(C)c(C)c2)cn1 | n | n | 54 | n | n | n
O=[N+]([O-])c1cccc(-c2noc(-c3cccs3)n2)c1 | n | n | 57.1 | n | n | n
COCCCNC(=O)/C(C#N)=C/c1ccc(F)cc1 | n | n | 68 | n | n | n
Nn1c(SCc2ccc([N+](=O)[O-])cc2)nc2ccccc2c1=O | n | n | 55 | n | n | n
Cc1nc2c3cc(Cl)ccc3n(CCN3CCCCC3)c2s1 | n | n | 60 | n | n | n
O=C(NC(=S)N1CCN(c2ccc(C(F)(F)F)cc2[N+](=O)[O-])CC1)c1cccs1 | -94 | n | n | n | n | n
CCOC(=O)Cc1cc(=O)c2cc(C)ccc2[nH]1 | -68 | n | n | n | n | n
Cc1ccc(-c2cc(C(=O)NCc3ccco3)c3ccccc3n2)o1 | n | n | n | n | 56.1 | n
COCCN(CCOC)S(=O)(=O)c1ccc(C(=O)Nc2nc(-c3ccccc3)c(C(=O)c3ccccc3)s2)cc1 | n | n | n | n | n | n
CCS(=O)(=O)c1ccc(N=Nc2ccc(O)c3ncccc23)c(OC)c1 | -60 | n | n | n | n | n
Oc1ccccc1-c1nnc(-c2ccc(C(F)(F)F)cc2)o1 | -63 | n | n | n | n | n
Cc1nnc(NC(=O)c2cc3ccccc3o2)s1 | n | n | n | n | n | n
Clc1ccc(-c2nnc3sc(-c4ccccn4)nn23)cc1 | x | x | x | n | x | x
CC(=O)CCc1ccc(OCC(=O)Nc2cccc(S(=O)(=O)N(C)c3ccccc3)c2)cc1 | x | n | x | x | x | n
COc1cc(-c2ccc3cc(OC)c(OC)c(OC)c3c2)cc(OC)c1OC | x | x | x | x | x | n
CCN(CCCNC(=O)Cn1cc2c(n1)CCCC2)c1cccc(C)c1 | n | n | 59.1 | n | n | n
C=CCn1c(=O)c(C(=O)Nc2ccccc2O)c(O)c2ccccc21 | n | n | n | n | n | n
COc1ccc(C2NCCc3c2[nH]c2ccccc32)cc1COc1ccc(F)cc1 (stereo not drawn) | n | 62 | n | n | n | n
Cc1scc(C(=O)NCc2ccco2)c1-c1ccccc1 | n | n | 63.5 | n | n | n
Cc1ccc(C(C(=O)NCC2CCCO2)N(C(=O)c2snc(C(N)=O)c2N)c2ccc3c(c2)OCCO3)cc1 (stereo not drawn) | n | n | n | n | n | n
Oc1ccc(N=Nc2ccccc2C(F)(F)F)c2cccnc12 | -66 | n | n | n | n | n
SMILES | HSF1 inhib | dFosB act | HSF1 activator | HSP90 refold inh | Platelet DG rel | MPTP block
OC(c1ccccc1)c1ncc(-c2cccc(F)c2)[nH]1 (stereo not drawn) | x | x | x | x | x | n
O=C(c1ccco1)c1coc2c1cc(O)c1ccccc12 | n | n | 68 | n | n | n
COc1cccc2sc3cc(C#Cc4ccccn4)ccc3c(=O)c12 | x | n | x | x | x | n
COc1ccc(C(=O)/C=C/Sc2nc3ccccc3o2)cc1 | n | n | 92.6 | n | n | n
c1ccc(CN2CCN(c3cnc4ccccc4n3)CC2)cc1 | n | n | n | n | n | n
O=C(C#Cc1ccccc1)Nc1ccc(F)cc1 | n | n | n | n | n | n
CC(C)(C)CC(C)(C)c1ccc(O)c(CN2CCN(CCC#N)CC2)c1 | n | n | n | n | n | n
COc1ccc(C2Nc3ccccc3C(=O)N2NS(=O)(=O)c2ccc(C)cc2)cc1 (stereo not drawn) | n | n | 57 | n | n | n
COc1ccc(Br)cc1CSC(=N)N | n | n | n | n | n | n
Cc1[nH]c2ccccc2c1C(=O)/C=C\c1ccccc1Cl | n | n | n | n | n | n
O=c1[nH]c(COc2ccc(Br)cc2Cl)nc2ccccc12 | n | n | 90 | n | n | n
CC(C)C(=O)N1CCCC1(C)C(=O)Nc1cccc(Oc2ccccc2)c1 (stereo not drawn) | x | x | x | x | x | n
CCOc1ccc(NC(=S)NC(=O)c2ccco2)cc1 | n | n | 52.3 | n | n | n
CSCCC(NC(=O)COc1ccccc1)C(=O)OC(C)C(=O)Nc1ccccc1C (stereo not drawn) | n | n | n | x | n | n
c1ccc(-c2nc(CSc3n[nH]c(-c4cccs4)n3)cs2)cc1 | n | n | 60 | n | n | n
NCCNc1ccc(C(=O)N2c3ccccc3Sc3ccccc32)cc1[N+](=O)[O-] | n | 54 | n | n | n | n
Cc1cc(=O)[nH]c2c1c(C)nn2-c1ccccc1 | n | n | n | n | n | n
Cc1ccc(S(=O)(=O)N2CCN(c3nc(C)nc4sc(C)c(C)c34)CC2)cc1 | n | x | n | n | n | x
COc1ccc(-c2nn(-c3ccccc3)cc2/C=N/N2C(=O)CSC2=S)cc1 | n | n | 76 | n | n | n
O=C(NCc1ccccc1)C1CCCC1 | -62 | x | n | n | n | x
COc1cccc(-c2nnc(-c3ccc(C(F)(F)F)cc3)o2)c1 | n | n | n | n | n | n
CCC(=O)Nc1cccc(-c2ccc(N3CCN(C)CC3)nn2)c1 | n | n | n | n | n | n
COc1ccccc1N=Nc1ccc(O)c2ncccc12 | -78 | n | n | n | n | n
Cc1ccc(NC(=O)COC(=O)C2C3CC4OC(=O)C2C4C3)cc1 (stereo not drawn) | n | n | n | n | n | n
Cc1ccc(C(=O)Nc2ncc(Cc3ccc(F)cc3)s2)o1 | n | n | 68 | n | n | n
Cc1cccc(NC(=O)CC(C)S(=O)(=O)c2ccc3c(c2)NC(=O)CO3)c1C (stereo not drawn) | n | n | 105.5 | n | n | n
Nc1ccccc1Nc1ccc([N+](=O)[O-])cc1[N+](=O)[O-] | n | n | 60 | n | n | n
Cc1ccc(N(C(=O)c2csnn2)C(C(=O)NCc2ccccc2)c2ccccn2)cc1 (stereo not drawn) | n | n | n | n | n | n
COc1ccc(NC(=O)c2[nH]c(C)c(C(C)=O)c2C)cc1S(=O)(=O)N1CCOCC1 | n | n | n | n | n | n
